The panel holds about 83,000 compounds, 20% with a hit somewhere; the sample as a whole holds those more often.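 Single-dose data. Exposure time 48 hours. Values below 10 considered active.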 A number with no mark means an inactive call. Calls of active or inactive are those of the source.
Key:
Test in all cases: NCI-60 one-dose screen, 48 h (100 = growth as untreated, 0 = no growth, -100 = all killed)
Conditions in all cases: 10 µM unless noted
SR leukemia = system: SR leukemia
RPMI-8226 leukemia = system: RPMI-8226 leukemia
OVCAR-8 ovarian = system: OVCAR-8 ovarian
OVCAR-5 ovarian = system: OVCAR-5 ovarian
OVCAR-4 ovarian = system: OVCAR-4 ovarian
SK-OV-3 ovarian = system: SK-OV-3 ovarian
OVCAR-3 ovarian = system: OVCAR-3 ovarian
HS 578T breast = system: HS 578T breast
T-47D breast = system: T-47D breast
BT-549 breast = system: BT-549 breast
MDA-MB-435 melanoma = system: MDA-MB-435 melanoma
SW-620 colon = system: SW-620 colon
MCF7 breast = system: MCF7 breast
HCT-116 colon = system: HCT-116 colon
HCC-2998 colon = system: HCC-2998 colon
KM12 colon = system: KM12 colon
NCI/ADR-RES ovarian = system: NCI/ADR-RES ovarian
IGROV1 ovarian = system: IGROV1 ovarian

Work on O=C(NCCNc1nccc(-c2c(-c3cccc(F)c3)nc3sccn23)n1)c1ccc(Cl)cc1 yielded a growth (SR leukemia) of 46.5%, a growth (RPMI-8226 leukemia) of 62.4% and a growth (OVCAR-8 ovarian) of 55.1%. For the same molecule, the growth (OVCAR-5 ovarian) was 88.3%, the growth (OVCAR-4 ovarian) was 77.9% and the growth (SK-OV-3 ovarian) was 80.9%. For the same molecule, the growth (OVCAR-3 ovarian) was 75.7%, the growth (HS 578T breast) was 74.8% and the growth (T-47D breast) was 49%. It also gave a growth (BT-549 breast) of 75.9%, a growth (MDA-MB-435 melanoma) of 32.1% and a growth (SW-620 colon) of 65.2%. The growth (MCF7 breast) was 27.7%, the growth (HCT-116 colon) was 33% and the growth (HCC-2998 colon) was 90.1%. The growth (KM12 colon) was 62.8%.
For Cn1c(N2NC(=O)C(N=Nc3ccc(S(N)(=O)=O)cc3)C2=O)nc(-c2ccco2)c(C#N)c1=O (stereo not given), the growth (SR leukemia) was 1.63% (active), the growth (RPMI-8226 leukemia) was 3.99% (active) and the growth (OVCAR-8 ovarian) was 90.2%. It also gave a growth (OVCAR-5 ovarian) of 115%, a growth (OVCAR-4 ovarian) of 59.2% and a growth (SK-OV-3 ovarian) of 102%. The growth (OVCAR-3 ovarian) was 72.7%, the growth (HS 578T breast) was 104% and the growth (NCI/ADR-RES ovarian) was 93%. The growth (T-47D breast) was 72.2%, the growth (BT-549 breast) was 109% and the growth (MDA-MB-435 melanoma) was 119%. It also gave a growth (SW-620 colon) of 51.9%, a growth (MCF7 breast) of 68% and a growth (HCT-116 colon) of 76.4%. The growth (HCC-2998 colon) was 51.1% and the growth (KM12 colon) was 85.5%.
For COc1ccc(C(=O)C2C(C#N)C(C#N)C3c4ccccc4C=CN23)cc1 (stereo not given), the growth (SR leukemia) was 105%, the growth (RPMI-8226 leukemia) was 73.1% and the growth (OVCAR-8 ovarian) was -4.32% (active). For the same molecule, the growth (OVCAR-5 ovarian) was 101%, the growth (OVCAR-4 ovarian) was 62.9% and the growth (SK-OV-3 ovarian) was 93.6%. It also gave a growth (OVCAR-3 ovarian) of 92.2%, a growth (HS 578T breast) of 95.1% and a growth (NCI/ADR-RES ovarian) of 87.9%. The growth (T-47D breast) was 61.5%, the growth (BT-549 breast) was 95% and the growth (SW-620 colon) was 99.7%. The growth (MCF7 breast) was 91.3%, the growth (HCT-116 colon) was 86.1% and the growth (HCC-2998 colon) was 101%. The growth (KM12 colon) was 98.3%.
With C/C(=N\NC(=O)CSc1nc2ccccc2c(=O)n1Cc1ccc(S(N)(=O)=O)cc1)c1ccc(F)cc1 the growth (SR leukemia) was 100%, the growth (RPMI-8226 leukemia) was 112% and the growth (OVCAR-8 ovarian) was 101%. For the same molecule, the growth (OVCAR-5 ovarian) was 96.4%, the growth (OVCAR-4 ovarian) was 99.8% and the growth (SK-OV-3 ovarian) was 111%. It also gave a growth (IGROV1 ovarian) of 106%, a growth (NCI/ADR-RES ovarian) of 104% and a growth (T-47D breast) of 96.7%. The growth (BT-549 breast) was 112%, the growth (SW-620 colon) was 104% and the growth (MCF7 breast) was 96.1%. For the same molecule, the growth (HCT-116 colon) was 102%, the growth (HCC-2998 colon) was 112% and the growth (KM12 colon) was 105%.
For CC(C)N1C(=O)S/C(=C2/SC(=O)N(C(C)C)C2=O)C1=O, the growth (SR leukemia) was 103%, the growth (RPMI-8226 leukemia) was 93.9% and the growth (OVCAR-8 ovarian) was 104%. It also gave a growth (OVCAR-5 ovarian) of 101%, a growth (OVCAR-4 ovarian) of 97.4% and a growth (SK-OV-3 ovarian) of 127%. The growth (OVCAR-3 ovarian) was 106%, the growth (HS 578T breast) was 99.7% and the growth (NCI/ADR-RES ovarian) was 103%. It also gave a growth (T-47D breast) of 104%, a growth (BT-549 breast) of 93.6% and a growth (MDA-MB-435 melanoma) of 100%. For the same molecule, the growth (SW-620 colon) was 102%, the growth (MCF7 breast) was 97.9% and the growth (HCT-116 colon) was 105%. It also gave a growth (HCC-2998 colon) of 104% and a growth (KM12 colon) of 99.9%.
In the case of O=C(CCN1CCCC1)c1ccc([N+](=O)[O-])cc1, the growth (SR leukemia) is reported as 98%, the growth (RPMI-8226 leukemia) is reported as 92.7% and the growth (OVCAR-8 ovarian) is reported as 101%. For the same molecule, the growth (OVCAR-5 ovarian) was 102%, the growth (OVCAR-4 ovarian) was 102% and the growth (SK-OV-3 ovarian) was 101%. The growth (IGROV1 ovarian) was 105%, the growth (HS 578T breast) was 112% and the growth (NCI/ADR-RES ovarian) was 100%. For the same molecule, the growth (T-47D breast) was 88.6%, the growth (MDA-MB-435 melanoma) was 107% and the growth (SW-620 colon) was 105%. The growth (MCF7 breast) was 87.6%, the growth (HCT-116 colon) was 105% and the growth (HCC-2998 colon) was 94.8%. The growth (KM12 colon) was 105%.
CC(=O)Oc1ccc(/C=N/NC(N)=S)nc1 showed a growth (SR leukemia) of 27.9%, a growth (RPMI-8226 leukemia) of 88.7% and a growth (OVCAR-8 ovarian) of 46.3%. The growth (OVCAR-5 ovarian) was 110%, the growth (OVCAR-4 ovarian) was 56% and the growth (SK-OV-3 ovarian) was 88%. The growth (OVCAR-3 ovarian) was 68%, the growth (HS 578T breast) was 127% and the growth (NCI/ADR-RES ovarian) was 41.9%. It also gave a growth (T-47D breast) of 52%, a growth (BT-549 breast) of 32.7% and a growth (MDA-MB-435 melanoma) of 87%. The growth (SW-620 colon) was 60.9%, the growth (MCF7 breast) was 18.4% and the growth (HCT-116 colon) was 70.1%. It also gave a growth (HCC-2998 colon) of 55% and a growth (KM12 colon) of 76.5%.
For N#C/C(=C\c1c(-c2ccccc2)[nH]c2ccccc12)C(=O)c1ccc(Cl)cc1, the growth (SR leukemia) was 48.6%, the growth (RPMI-8226 leukemia) was -9.73% (active) and the growth (OVCAR-8 ovarian) was 46.6%. The growth (OVCAR-5 ovarian) was 62.5%, the growth (OVCAR-4 ovarian) was -11.2% (active) and the growth (SK-OV-3 ovarian) was 53.3%. For the same molecule, the growth (IGROV1 ovarian) was 59%, the growth (HS 578T breast) was 4.84% (active) and the growth (T-47D breast) was 84.9%. The growth (BT-549 breast) was 64.7%, the growth (MDA-MB-435 melanoma) was 13.5% and the growth (SW-620 colon) was 21.1%. For the same molecule, the growth (MCF7 breast) was -27.9% (active), the growth (HCT-116 colon) was 30.9% and the growth (HCC-2998 colon) was 30.7%. The growth (KM12 colon) was 20%.
CCCOC(=O)N[C@H]1CCc2cc(OC)c(OC)c(OC)c2-c2ccc(SC)c(=O)cc21 was tested, and the growth (SR leukemia) was 4.77% (active), the growth (RPMI-8226 leukemia) was 5.39% (active) and the growth (OVCAR-8 ovarian) was 23.6%. For the same molecule, the growth (OVCAR-5 ovarian) was 33.9%, the growth (OVCAR-4 ovarian) was 40.5% and the growth (SK-OV-3 ovarian) was 42.7%. The growth (IGROV1 ovarian) was 17.5%, the growth (HS 578T breast) was 5.68% (active) and the growth (NCI/ADR-RES ovarian) was 5.94% (active). The growth (T-47D breast) was 39.3%, the growth (BT-549 breast) was 10.2% and the growth (MDA-MB-435 melanoma) was -40.4% (active). The growth (MCF7 breast) was 15.6%, the growth (HCC-2998 colon) was 23% and the growth (KM12 colon) was -11.3% (active).
